A number with no mark means an inactive call. Results filed as inconclusive are left out. The source made the active and inactive calls. Unless noted, calls come from the whole dose curve; as a rule, active = well fitted curve in the direction sought with a large enough effect in the repeat runs; inconclusive = weak or mixed curves; inactive = no such curve, though single readings can be large; an effect the other way counts as inactive or inconclusive.

This is an account of results in PubChem BioAssay (Tox21).

A short description of experiment [1]: qHTS assay to identify small molecule agonists of the androgen receptor (AR) signaling pathway in the presence of an antagonist - cell viability counter screen (AID 1259379).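 For activity change, negative = cytotoxicity: MDA-kb2 human breast cancer cells carrying an MMTV luciferase reporter; series mostly up to about 92 µM.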 Note: nearly all actives have a fitted effect of over 25% in size. Note: potency is the fitted concentration of half-maximal effect. In outline:
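Seed MDA-kb2 at 3,000 cells/well; incubate 5 hr, 37C, 0% CO2. Add nilutamide to 3.0uM final, then pin compounds at 15 concentrations. Incubate 16 hr. Add CellTiter-Fluor at 15 hr, read fluorescence after 1 hr.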
(In general: In qHTS, concentration-response curves come from the screen itself.)

Experiment [2] in a line: qHTS assay to identify small molecule agonists of the estrogen receptor beta (ER-beta) signaling pathway - cell viability counter screen (AID 1259380). Note: nearly all actives have a fitted effect of over 30% in size. Note: potency is the fitted concentration of half-maximal effect. In outline: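 CellTiter-Glo read, 30 min RT, same wells as bla assay; cells ER-beta-UAS-bla HEK293T; 16 hr compound, 37C; medium 2% charcoal-stripped FBS.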
The target in experiment [3] is Androgen receptor (Homo sapiens) (UniProt P10275). Put plainly: qHTS assay to identify small molecule agonists of the androgen receptor (AR) signaling pathway in the presence of an antagonist (AID 1259381; calls by dose curve; note: nearly all actives have a fitted effect of over 15% in size). Put shortly: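 Test compounds at 15 concentrations were incubated for 16hr with MDA-kb2 reporter cells in presence of 3.0uM nilutamide (final). Signal: ONE-Glo luciferase luminescence.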
Androgen receptor (Homo sapiens), sequence (P10275 whole entry, looked up): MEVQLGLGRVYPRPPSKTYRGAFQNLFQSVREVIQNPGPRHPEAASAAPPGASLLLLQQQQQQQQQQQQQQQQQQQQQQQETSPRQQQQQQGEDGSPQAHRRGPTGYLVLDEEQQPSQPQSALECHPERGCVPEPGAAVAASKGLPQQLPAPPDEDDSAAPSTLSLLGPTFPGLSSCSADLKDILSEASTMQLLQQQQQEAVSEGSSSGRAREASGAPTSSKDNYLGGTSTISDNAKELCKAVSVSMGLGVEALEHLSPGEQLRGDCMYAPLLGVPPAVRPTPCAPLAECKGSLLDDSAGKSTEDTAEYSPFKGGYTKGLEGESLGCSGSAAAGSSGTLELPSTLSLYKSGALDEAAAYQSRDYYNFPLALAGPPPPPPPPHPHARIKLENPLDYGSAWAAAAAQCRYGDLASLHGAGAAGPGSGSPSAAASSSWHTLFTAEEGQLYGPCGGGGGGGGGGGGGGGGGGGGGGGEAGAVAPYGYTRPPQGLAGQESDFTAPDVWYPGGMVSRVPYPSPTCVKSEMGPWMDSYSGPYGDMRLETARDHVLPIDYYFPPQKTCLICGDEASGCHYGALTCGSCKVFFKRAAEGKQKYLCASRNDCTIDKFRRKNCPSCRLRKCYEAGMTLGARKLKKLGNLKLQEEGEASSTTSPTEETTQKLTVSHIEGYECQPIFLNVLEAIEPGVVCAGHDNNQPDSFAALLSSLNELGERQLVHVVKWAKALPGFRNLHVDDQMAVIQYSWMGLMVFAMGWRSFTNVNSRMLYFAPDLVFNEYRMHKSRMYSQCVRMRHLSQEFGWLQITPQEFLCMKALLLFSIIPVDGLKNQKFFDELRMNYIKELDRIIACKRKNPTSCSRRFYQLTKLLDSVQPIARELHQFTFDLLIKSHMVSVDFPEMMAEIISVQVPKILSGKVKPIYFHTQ

For experiment [4], the target named is Estrogen receptor (Homo sapiens) (UniProt P03372). Put plainly: qHTS assay to identify small molecule agonists of the estrogen receptor alpha (ER-alpha) signaling pathway in the presence of an antagonist (AID 1259383; calls by dose curve; note: top concentration of the series differs between compounds; nearly all actives have a fitted effect of over 15% in size). In outline: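 Stably transfected VM7Luc4E2 reporter cells, kept 5 days in charcoal-stripped serum, received ICI-182,780 at 10.0nM final before compound addition. Following 22hr incubation at 37C and 5% CO2, luciferase signal was read by luminescence.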
Estrogen receptor (Homo sapiens), sequence (P03372 whole entry, looked up): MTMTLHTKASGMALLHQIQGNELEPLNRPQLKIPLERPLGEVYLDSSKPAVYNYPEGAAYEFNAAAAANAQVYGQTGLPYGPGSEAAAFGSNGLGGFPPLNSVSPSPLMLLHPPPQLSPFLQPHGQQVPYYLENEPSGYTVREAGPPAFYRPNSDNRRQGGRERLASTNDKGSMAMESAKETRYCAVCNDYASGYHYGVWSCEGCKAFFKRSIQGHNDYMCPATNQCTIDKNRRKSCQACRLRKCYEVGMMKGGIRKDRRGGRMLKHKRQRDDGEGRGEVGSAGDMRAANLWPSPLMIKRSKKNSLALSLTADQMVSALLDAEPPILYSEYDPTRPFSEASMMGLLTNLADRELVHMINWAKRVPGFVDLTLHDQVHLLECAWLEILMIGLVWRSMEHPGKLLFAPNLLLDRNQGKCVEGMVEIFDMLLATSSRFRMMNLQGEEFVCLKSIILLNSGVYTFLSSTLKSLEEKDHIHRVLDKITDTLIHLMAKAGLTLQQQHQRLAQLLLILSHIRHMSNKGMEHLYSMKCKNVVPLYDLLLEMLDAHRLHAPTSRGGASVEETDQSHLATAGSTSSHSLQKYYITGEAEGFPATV

Experiment [5] concerns the target Progesterone receptor (Homo sapiens) (UniProt P06401). Description: qHTS assay to identify small molecule agonists of the progesterone receptor (PR) signaling pathway (AID 1346784; calls by dose curve; note: nearly all actives have a fitted effect of over 30% in size; note: potency is the fitted concentration of half-maximal effect). Put shortly:
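Using charcoal-stripped serum (2%) to limit endogenous steroids, PR-UAS-bla HEK 293T cells received compounds for 16 hr at 37C after 6 hr plating; beta-lactamase FRET fluorescence was recorded following 2 hr substrate loading at room temperature.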

Experiment [6] shares this target. Description: qHTS assay to identify small molecule antagonists of the progesterone receptor (PR) signaling pathway (AID 1346795; active = well fitted inhibition curve with a large enough effect in the signal ratio in the repeat runs, not every such curve was filed as active; the % refers to the signal ratio; note: potency is the fitted concentration of half-maximal effect). Put shortly:
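Inhibition of R5020-induced (1 nM final) beta-lactamase reporter signal in PR-UAS-bla HEK293T cells was scored by FRET fluorescence after overnight (16 hr) compound treatment.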

The nature of experiment [7]: qHTS assay to identify small molecule antagonists of the progesterone receptor (PR) signaling pathway - cell viability counter screen (AID 1346798). For activity change, negative = cytotoxicity: series mostly up to about 92 µM. Note: nearly all actives have a fitted effect of over 50% in size. Note: potency is the fitted concentration of half-maximal effect. Put shortly:
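ATP content as viability readout: CellTiter-Glo luminescence, 30 min room temperature, in PR-UAS-bla HEK293T cells after 16 hr compound/R5020 treatment at 37C and 5% CO2.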

Experiment [8] is described as follows: qHTS assay to identify small molecule agonists of the progesterone receptor (PR) signaling pathway - cell viability counter screen (AID 1346799; calls by dose curve; note: nearly all actives have a fitted effect of over 45% in size; note: potency is the fitted concentration of half-maximal effect). Put shortly: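 Cytotoxicity in PR-bla HEK293T cells: 16 h compound, 37C; CellTiter-Glo added post-FRET read; luminescence after 30 min RT.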
The nature of experiment [9]: qHTS assay to identify small molecule antagonists of the TGF-beta/Smad signaling pathway - cell viability counter screen (AID 1346824). Note: nearly all actives have a fitted effect of over 50% in size. Put shortly: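 SBE-bla HEK 293T cells, incubated overnight, then compound plus 0.25 ng/mL TGF-beta1 (stock added) for 5 hr at 37 C. Viability was read in the same wells by CellTiter-Glo luminescence after 30 min at room temperature.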

Experiment [10] in a line: qHTS assay to identify small molecule agonists of the TGF-beta/Smad signaling pathway - cell viability counter screen (AID 1346829). Note: top concentration of the series differs between compounds; nearly all actives have a fitted effect of over 45% in size. In outline: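 HEK 293T SBE-bla line, 5 hr compound exposure at 37 C, multiplexed CellTiter-Glo viability read by luminescence.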
Experiment [11] in a line: qHTS assay to identify small molecule agonists of the TGF-beta/Smad signaling pathway (AID 1346859; active = well fitted activation curve with a large enough effect in the signal ratio in the repeat runs, not every such curve was filed as active; the % refers to the signal ratio; note: series mostly up to about 77 µM). Put shortly: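 Stable Smad binding element-beta-lactamase HEK 293T cells; 5 hr compound exposure at 37 C under 5% CO2; 2 hr room-temperature substrate step; fluorescence excited at 405 nm, collected at 460 nm and 530 nm.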
The nature of experiment [12]: Human pregnane X receptor (PXR) small molecule agonists, qHTS cell viability counter screen (AID 1346977). Note: nearly all actives have a fitted effect of over 50% in size. Note: potency is the fitted concentration of half-maximal effect. Put shortly:
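Readout is CellTiter-Fluor fluorescence from PXR-Luc HepG2 cells. Plated cells rested 5hr, then were treated with compounds for 24hr at 37C and 5% CO2, with reagent present during the last hour.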

Experiment [13] can be described thus: qHTS assay to identify small molecule antagonists of the estrogen receptor beta (ER-beta) signaling pathway - cell viability counter screen (AID 1259382). For activity change, negative = cytotoxicity: series mostly up to about 92 µM. Note: nearly all actives have a fitted effect of over 55% in size. Note: potency is the fitted concentration of half-maximal effect. Put shortly:
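In this multiplexed counter screen, cells were seeded at 2,000 per well in medium with 2% charcoal-stripped FBS and incubated 6 hr before compound and 1nM final E2 were added. Sixteen hours later, ATP-based luminescence reported viability.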

Experiment [14] can be described thus: qHTS assay to identify small molecule agonists or antagonists of the thyroid stimulating hormone receptor (TSHR) signaling pathway - wild type cell line counter screen (AID 1259384; calls by dose curve). In outline: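 Wild-type Hek293 cells, 800/well, 18 h at 37C, then compound with Ro20-1724 for 30 min RT. cAMP by HTRF (cAMP-d2/anti-cAMP cryptate), 1 h RT, fluorescence read. 15 concentrations, triplicates.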

In experiment [15] the target is Thyrotropin receptor (Homo sapiens) (UniProt P16473). Description: qHTS assay to identify small molecule antagonists of the thyroid stimulating hormone receptor (TSHR) signaling pathway (AID 1259385; calls by dose curve; note: nearly all actives have a fitted effect of over 20% in size; note: potency is the fitted concentration of half-maximal effect). In outline:
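TSHR-HEK293 cells (800/well) plated 18 h, then compounds with Ro20-1724 and TSH at 1.5 ng/mL final, 30 min at room temperature. cAMP quantified by HTRF (cAMP-d2/anti-cAMP-cryptate, 1 h); 15 concentrations in triplicate.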

Experiment [16] in a line: qHTS assay to identify small molecule agonists of the estrogen receptor alpha (ER-alpha) signaling pathway in the presence of an antagonist - cell viability counter screen (AID 1259386). For activity change, negative = cytotoxicity: series mostly up to about 92 µM.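 Note: cells exposed to compounds for 22 h at 37 °C before the viability read; nearly all actives have a fitted effect of over 30% in size.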 Note: potency is the fitted concentration of half-maximal effect. In outline:
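Viability counter screen using VM7Luc4E2 (full-length ER-alpha, four ERE-luciferase). The cells were treated with compounds alongside ICI-182,780 10.0nM for 22hr, and live-cell protease fluorescence was quantified with CellTiter-Fluor.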

Experiment [17] addresses Thyrotropin-releasing hormone receptor (Homo sapiens) (UniProt P34981). Description: qHTS assay to identify small molecule antagonists of the thyrotropin-releasing hormone receptor (TRHR) signaling pathway (AID 1346877; active = well fitted inhibition curve with a large enough effect in the repeat runs, not every such curve was filed as active; note: series mostly up to about 51 µM). In outline:
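Following an 18 h incubation at 37 °C and a 2 h calcium dye load, TRHR-HEK293 cells were exposed to compound (5 min, room temperature) and challenged with TRH, 1 nM final.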

The target is the same in experiment [18]. Put plainly: qHTS assay to identify small molecule agonists of the thyrotropin-releasing hormone receptor (TRHR) signaling pathway (AID 1346891; calls by dose curve;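 note: HEK293 cells expressing TRHR with calcium dye readout; series mostly up to about 58 µM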). Put shortly: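 In 1536-format, 1500 TRHR-Hek293 cells per well grew 18 h, took up calcium dye for 2 h at 37 °C, received compound, and were read kinetically; 15-point titrations, triplicates.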
For experiment [19], the target named is Estrogen receptor beta (Homo sapiens) (UniProt Q92731). Description: qHTS assay to identify small molecule antagonists of the estrogen receptor beta (ER-beta) signaling pathway (AID 1259378; active = well fitted inhibition curve with a large enough effect in the signal ratio in the repeat runs, not every such curve was filed as active; the % refers to the signal ratio; note: potency is the fitted concentration of half-maximal effect). In outline: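 ER-beta-UAS-bla HEK293T cells in 2% charcoal-stripped FBS medium treated with compound plus 1nM final 17-beta-estradiol for 16 hr at 37C. Beta-lactamase reporter read by FRET substrate fluorescence after 2 hours at room temperature.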
Estrogen receptor beta (Homo sapiens), sequence (Q92731 whole entry, looked up): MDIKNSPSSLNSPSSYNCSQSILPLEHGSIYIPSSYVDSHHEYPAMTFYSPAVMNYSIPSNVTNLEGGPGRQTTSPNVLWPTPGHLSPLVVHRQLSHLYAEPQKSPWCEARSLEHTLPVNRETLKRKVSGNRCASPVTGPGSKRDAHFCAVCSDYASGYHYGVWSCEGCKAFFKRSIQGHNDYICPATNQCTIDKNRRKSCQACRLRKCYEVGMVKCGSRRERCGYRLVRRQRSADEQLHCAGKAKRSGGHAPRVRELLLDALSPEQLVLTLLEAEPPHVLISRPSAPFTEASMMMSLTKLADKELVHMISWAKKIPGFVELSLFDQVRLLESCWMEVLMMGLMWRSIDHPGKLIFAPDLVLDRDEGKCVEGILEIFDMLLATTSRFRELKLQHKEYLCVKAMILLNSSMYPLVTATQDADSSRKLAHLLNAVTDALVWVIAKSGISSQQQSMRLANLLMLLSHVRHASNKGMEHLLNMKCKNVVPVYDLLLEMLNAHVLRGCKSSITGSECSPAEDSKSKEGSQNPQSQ
% is set by controls: 0 for no effect and ±100 for the full control effect.

Thyrotropin receptor (Homo sapiens), sequence (P16473 whole entry, looked up): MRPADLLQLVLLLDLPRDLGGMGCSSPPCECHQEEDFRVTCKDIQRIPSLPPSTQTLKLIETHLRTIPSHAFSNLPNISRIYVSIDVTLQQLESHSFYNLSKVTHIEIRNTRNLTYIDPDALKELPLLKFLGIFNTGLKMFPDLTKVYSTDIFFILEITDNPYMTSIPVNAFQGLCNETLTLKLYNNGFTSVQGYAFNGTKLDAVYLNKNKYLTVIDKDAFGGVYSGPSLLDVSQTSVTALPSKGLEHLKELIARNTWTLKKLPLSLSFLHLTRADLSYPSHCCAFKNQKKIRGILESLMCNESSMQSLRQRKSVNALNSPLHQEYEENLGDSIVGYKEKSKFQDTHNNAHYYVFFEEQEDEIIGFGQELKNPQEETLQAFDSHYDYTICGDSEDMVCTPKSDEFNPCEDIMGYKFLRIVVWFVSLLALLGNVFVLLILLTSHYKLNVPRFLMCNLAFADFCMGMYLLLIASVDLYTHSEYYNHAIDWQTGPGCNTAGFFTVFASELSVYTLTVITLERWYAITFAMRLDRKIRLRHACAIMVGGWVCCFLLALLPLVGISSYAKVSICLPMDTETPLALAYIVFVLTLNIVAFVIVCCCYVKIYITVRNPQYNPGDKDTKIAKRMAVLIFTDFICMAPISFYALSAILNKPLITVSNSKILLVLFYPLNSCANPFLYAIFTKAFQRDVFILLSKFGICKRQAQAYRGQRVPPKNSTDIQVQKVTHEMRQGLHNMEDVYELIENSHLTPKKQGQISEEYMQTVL
Progesterone receptor (Homo sapiens), sequence (P06401 whole entry, looked up): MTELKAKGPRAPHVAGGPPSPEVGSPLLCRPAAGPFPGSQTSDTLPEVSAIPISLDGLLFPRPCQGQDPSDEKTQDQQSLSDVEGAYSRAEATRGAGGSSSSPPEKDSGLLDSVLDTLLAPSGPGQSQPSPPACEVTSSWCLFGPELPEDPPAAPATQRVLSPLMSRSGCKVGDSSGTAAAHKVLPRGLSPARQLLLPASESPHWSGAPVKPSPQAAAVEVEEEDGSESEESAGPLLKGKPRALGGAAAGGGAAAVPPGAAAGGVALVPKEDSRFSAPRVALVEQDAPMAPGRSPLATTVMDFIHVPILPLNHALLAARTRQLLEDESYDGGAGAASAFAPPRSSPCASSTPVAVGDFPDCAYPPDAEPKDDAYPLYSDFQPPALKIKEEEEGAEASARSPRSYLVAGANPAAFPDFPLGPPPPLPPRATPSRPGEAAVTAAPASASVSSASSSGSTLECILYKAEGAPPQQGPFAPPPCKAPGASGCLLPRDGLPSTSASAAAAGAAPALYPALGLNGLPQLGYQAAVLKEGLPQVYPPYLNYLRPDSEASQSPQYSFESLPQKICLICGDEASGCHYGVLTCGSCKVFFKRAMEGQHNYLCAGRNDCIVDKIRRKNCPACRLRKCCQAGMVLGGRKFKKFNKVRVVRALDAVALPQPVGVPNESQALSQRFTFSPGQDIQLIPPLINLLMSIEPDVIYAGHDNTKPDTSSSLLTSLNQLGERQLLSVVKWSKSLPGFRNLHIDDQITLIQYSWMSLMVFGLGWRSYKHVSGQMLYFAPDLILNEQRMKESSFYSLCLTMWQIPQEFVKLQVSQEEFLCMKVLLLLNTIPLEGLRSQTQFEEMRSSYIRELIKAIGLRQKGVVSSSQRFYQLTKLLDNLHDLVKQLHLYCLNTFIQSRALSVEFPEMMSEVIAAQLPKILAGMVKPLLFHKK
Thyrotropin-releasing hormone receptor (Homo sapiens), sequence (P34981 whole entry, looked up): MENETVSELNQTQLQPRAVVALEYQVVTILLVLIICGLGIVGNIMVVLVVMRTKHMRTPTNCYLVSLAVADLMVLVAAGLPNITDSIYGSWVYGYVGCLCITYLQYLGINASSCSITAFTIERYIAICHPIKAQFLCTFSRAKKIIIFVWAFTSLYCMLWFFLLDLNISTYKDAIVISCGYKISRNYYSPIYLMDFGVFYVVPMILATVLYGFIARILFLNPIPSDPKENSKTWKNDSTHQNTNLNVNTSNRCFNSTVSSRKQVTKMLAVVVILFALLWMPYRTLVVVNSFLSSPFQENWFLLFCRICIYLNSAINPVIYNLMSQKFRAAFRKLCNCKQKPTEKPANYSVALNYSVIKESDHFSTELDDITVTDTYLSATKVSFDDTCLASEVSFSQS

For the compound `Nc1cc(Cl)c(O)c(Cl)c1`, the Potency entry in experiment [1], in experiment [2], in experiment [4], in experiment [5], in [6] and in experiment [7] was “inactive” each time. In addition, the Potency result in experiment [8], in experiment [9], in experiment [10], in experiment [11] and in experiment [12] was “inactive” in each case. For the same compound, the outcome in experiment [3] was inactive.
With `COc1ccc2cc1Oc1ccc(cc1)C[C@H]1c3c(cc4c(c3Oc3cc5c(cc3OC)CCN(C)[C@@H]5C2)OCO4)CCN1C`, the Potency in experiment [1] is 26.6 µM (active); in experiment [2], 26.6 µM (active); in [15], 23.7 µM (active); in [16], 13.3 µM (active); in experiment [12], 11.9 µM (active). Moreover, the result in [3], in experiment [14] and in experiment [18] was inactive. Further, the Potency entry in [13], in experiment [4], in [5], in [6], in experiment [9] and in experiment [10] was “inactive” each time. For the same compound, the Potency entry in [17] was “inactive”.
For `CN1CCC[C@@H]1CCO[C@](C)(c1ccccc1)c1ccc(Cl)cc1`, the Potency was 18.8 µM (active) in [19]; 29.8 µM (active) in experiment [1]; 21.1 µM (active) in [13]; 29.8 µM (active) in experiment [15]; 21.1 µM (active) in [7]; 8.41 µM (active) in experiment [8]. In addition, in experiment [12], the Potency was 21.1 µM (active). In addition, the outcome in [14] and in experiment [18] was inactive. The Potency entry in experiment [16], in experiment [5], in experiment [9], in [10] and in experiment [17] was “inactive” in each case.
Consider `Cc1cc(C)c(/C=C2\C(=O)Nc3ccccc32)[nH]1`, for which the Potency result in experiment [1], in experiment [13], in experiment [4], in experiment [5], in experiment [7] and in [9] was “inactive” in each case. Moreover, the Potency entry in experiment [10], in experiment [11] and in experiment [17] was “inactive” each time. The Potency is 11.9 µM (active) in [2] and 7.5 µM (active) in experiment [16]. For the same compound, the result in experiment [3] was inactive.
As to `CC[C@H](C)COC(=O)/C=C/c1ccc(N=Cc2ccc(OC)cc2)cc1`, the Potency in experiment [19] is 54.4 µM (active); in experiment [6] it was 30.6 µM (active). The Potency result in experiment [4], in experiment [5], in [7], in [9], in [10] and in experiment [12] was “inactive” in each case. For the same compound, the call in [14] was inactive.
For `O=C(O)O`, the activity, negative = inhibition in experiment [19] was 1.94% [at 8.39 µM]; in [17] it was 1.6% [at 4.65 µM]. The activity change, negative = cytotoxicity is -10.9% [at 8.39 µM] in [2], -30.1% [at 8.39 µM] in [13], 1.41% [at 8.39 µM] in experiment [16] and 8.74% [at 6.97 µM] in [10]. Besides, the activation in [4] was 10.5% [at 8.39 µM]; in [11], 4.78% [at 6.97 µM]; in [18], -0.122% [at 5.23 µM]. The cAMP activity change in experiment [14] is -3.34% [at 8.39 µM]. In addition, the activity change, negative = inhibition in experiment [15] was 0.713% [at 8.39 µM]. Further, in experiment [5], the Potency is 373 nM (active). The viability change, negative = cytotoxic in [9] was 7.39% [at 6.97 µM].
On to `O=C(Oc1ccccc1)Oc1ccccc1`, for which the Potency entry in experiment [1], in experiment [2], in experiment [13], in experiment [4], in [16] and in experiment [5] was “inactive” throughout. Further, the Potency result in [7], in experiment [8], in experiment [9], in experiment [10], in [11] and in experiment [17] was “inactive” in each case. Further, the Potency entry in [12] is “inactive”. Besides, the result in experiment [14] and in experiment [18] was inactive.
Regarding `OC[C@H]1O[C@H](O[C@H]2O[C@H](CO)[C@@H](O)[C@H](O)[C@H]2O)[C@H](O)[C@@H](O)[C@@H]1O`, the Potency entry in experiment [1], in [2], in [13], in experiment [15], in experiment [16] and in experiment [5] was “inactive” in each case. For the same compound, the Potency entry in experiment [6], in experiment [7], in [8], in [9], in experiment [10] and in [11] was “inactive” throughout. Moreover, the Potency entry in experiment [17] and in [12] was “inactive” each time. In addition, the result in experiment [3], in experiment [14] and in experiment [18] was inactive.
